This is part of a sample that, as a whole, favours compounds with a hit. Of some 83,000 tested, about 20% had one in any assay.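 Step 1: grow cells in 96-well plates. Step 2: add test compound at a single concentration. Step 3: incubate 48 h. Step 4: record percent growth.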 Unmarked numbers belong to inactive results. Active and inactive are the calls of the source. The calls were made as follows: active = growth percent below 10; inactive = the rest.

These results are taken from PubChem BioAssay (NCI).

Test systems include SR leukemia; OVCAR-8 ovarian; OVCAR-5 ovarian; OVCAR-4 ovarian; SK-OV-3 ovarian; IGROV1 ovarian; OVCAR-3 ovarian; HS 578T breast; NCI/ADR-RES ovarian; T-47D breast; BT-549 breast; MDA-MB-435 melanoma; SW-620 colon; MCF7 breast; HCT-116 colon; HCC-2998 colon; KM12 colon.
What all share (assay): NCI-60 one-dose screen, 48 h (100 = growth as untreated, 0 = no growth, -100 = all killed)
What all share (conditions): 10 µM unless noted

As to `CN(C)c1ccc(C2CC(c3ccccc3)=NN2/C=C2\SC(=O)NC2=O)cc1` (centres undefined), the growth is 50.8% with SR leukemia; 100% with OVCAR-8 ovarian; 94.2% with OVCAR-5 ovarian; 82.6% in the test with OVCAR-4 ovarian; 115% with SK-OV-3 ovarian; 94% in the test with IGROV1 ovarian. Also, the growth in the test on OVCAR-3 ovarian is 101%; in the test on HS 578T breast, 98.1%; with NCI/ADR-RES ovarian it was 95.2%; with T-47D breast it was 86.7%; with BT-549 breast it was 87%; in the test on MDA-MB-435 melanoma it was 83.1%. Moreover, the growth with SW-620 colon was 83.9%; in the test on MCF7 breast, 65.4%; with HCT-116 colon, 85.9%; with HCC-2998 colon, 101%; with KM12 colon it was 82.2%.

Take `COc1ccc(NC(=O)/N=c2\oc3c(OC)cccc3cc2-c2cc3ccccc3[nH]2)cc1`: the growth was 107% in the test on SR leukemia; 49.1% with OVCAR-8 ovarian; 88.3% in the test with OVCAR-5 ovarian; 69.8% in the test with OVCAR-4 ovarian; 50% with IGROV1 ovarian; 64.4% with OVCAR-3 ovarian. The growth is 7.84% (active) in the test on HS 578T breast; 57.7% with NCI/ADR-RES ovarian; 81.9% in the test with BT-549 breast; 82.6% with MDA-MB-435 melanoma; 70.3% with SW-620 colon; 70.1% in the test on MCF7 breast. Also, the growth in the test on HCT-116 colon is 28.1%; in the test with HCC-2998 colon, 95.5%; in the test with KM12 colon it was 63.1%.

With `Cc1cccc(-n2c(C)nc3ccc(NC(=O)NCCCl)cc3c2=O)c1`, the growth was 95.9% in the test with SR leukemia; 107% in the test with OVCAR-8 ovarian; 107% in the test with OVCAR-5 ovarian; 107% with OVCAR-4 ovarian; 102% in the test on SK-OV-3 ovarian; 102% in the test on IGROV1 ovarian. The growth in the test with OVCAR-3 ovarian was 105%; in the test with HS 578T breast, 99.4%; in the test on NCI/ADR-RES ovarian, 95.5%; in the test on T-47D breast, 103%; with BT-549 breast, 101%; with MDA-MB-435 melanoma, 99.2%. For the same compound, the growth with SW-620 colon was 97.3%; with MCF7 breast it was 86.1%; in the test with HCT-116 colon it was 103%; in the test on HCC-2998 colon, 114%; in the test with KM12 colon, 106%.

On to `COc1cccc(NC(=O)c2sc3nc4c(cc3c2N)CCCC4)c1`, for which the growth was 14.3% in the test with SR leukemia; 25.8% with OVCAR-8 ovarian; 38.6% with OVCAR-5 ovarian; 72.1% with OVCAR-4 ovarian; 28.7% in the test on SK-OV-3 ovarian; 37.1% with IGROV1 ovarian. In addition, the growth in the test with HS 578T breast is 48%; in the test with NCI/ADR-RES ovarian it was -12.1% (active); with T-47D breast, 41.5%; in the test on BT-549 breast, 66.7%; in the test with MDA-MB-435 melanoma, -40.2% (active); in the test with SW-620 colon, 32.1%. Further, the growth was 13.2% in the test on MCF7 breast, 20.7% in the test on HCT-116 colon, 24.4% with HCC-2998 colon and 23.1% with KM12 colon.

Consider `CCC(c1ccc(OC)cc1)C(CC)c1ccc(OCC[N+](C)(C)C)cc1` (centres undefined), for which the growth with SR leukemia is 53.9%; in the test with OVCAR-8 ovarian, 51.4%; with OVCAR-5 ovarian it was 91%; with OVCAR-4 ovarian it was 63.4%; in the test with SK-OV-3 ovarian it was 87.7%; in the test with OVCAR-3 ovarian, 34.6%. The growth in the test with HS 578T breast is 63.6%; in the test with NCI/ADR-RES ovarian, 100%; in the test with T-47D breast, 62.7%; in the test on BT-549 breast, 57.2%; in the test on MDA-MB-435 melanoma it was 59.8%; in the test on SW-620 colon, 70.6%. Moreover, the growth in the test on HCT-116 colon was 89.6%; with HCC-2998 colon, 39.3%; in the test on KM12 colon it was 49.4%.

As to `COc1ccc(/C=C\c2cc(OC)c(OC)c(OC)c2)c(NS(=O)(=O)c2ccc(C(C)(C)C)cc2)c1O`, the growth in the test on SR leukemia was 16.4%; in the test with OVCAR-8 ovarian, 21.9%; in the test with OVCAR-5 ovarian, 32.4%; with OVCAR-4 ovarian, 28.2%; in the test with SK-OV-3 ovarian, 31%; with IGROV1 ovarian, 38.5%. For the same compound, the growth in the test with OVCAR-3 ovarian is 0.435% (active); in the test on HS 578T breast it was 35.4%; with NCI/ADR-RES ovarian, 9.51% (active); with T-47D breast it was 72.2%; with BT-549 breast it was 37.7%; in the test with MDA-MB-435 melanoma it was -17% (active). The growth with SW-620 colon was 31.7%; with MCF7 breast it was 10.1%; with HCT-116 colon, 13.4%; in the test with HCC-2998 colon, 19.5%; with KM12 colon it was 12.1%.

For `CCC1CCc2nc3sc(C(=O)Nc4ccccc4F)c(N)c3cc2C1` (centres undefined), the growth was 16.8% with SR leukemia; 83.3% with OVCAR-8 ovarian; 87.6% in the test with OVCAR-5 ovarian; 90.9% with OVCAR-4 ovarian; 80.7% in the test with SK-OV-3 ovarian; 88.3% in the test with IGROV1 ovarian. In addition, the growth in the test on HS 578T breast was 70%; in the test with NCI/ADR-RES ovarian, 62.5%; in the test on T-47D breast, 87.4%; in the test on BT-549 breast, 76%; in the test on MDA-MB-435 melanoma, -15.5% (active); with SW-620 colon, 36.4%. Besides, the growth in the test with HCT-116 colon is 63.8%; in the test with HCC-2998 colon it was 91.6%; with KM12 colon it was 35.3%.

Regarding `Clc1nc2ccccc2nc1CI`, the growth with SR leukemia was 8.99% (active); in the test with OVCAR-8 ovarian it was 90.4%; with OVCAR-5 ovarian, 109%; in the test with OVCAR-4 ovarian, 94.3%; with SK-OV-3 ovarian, 104%; in the test on IGROV1 ovarian it was 72.7%. Moreover, the growth in the test with OVCAR-3 ovarian was 123%; with HS 578T breast, 115%; with NCI/ADR-RES ovarian, 98.9%; in the test with T-47D breast, 108%; in the test with MDA-MB-435 melanoma, 89.2%; with SW-620 colon it was 36.3%. Also, the growth with MCF7 breast was 91.1%; in the test with HCT-116 colon it was 23%; with HCC-2998 colon, 117%; in the test with KM12 colon, 104%.

Turning to `O=C1CCCCC=C1C[N+](=O)[O-]`, the growth is 2.57% (active) in the test on SR leukemia; 86.8% in the test on OVCAR-8 ovarian; 104% in the test with OVCAR-5 ovarian; 94.9% with OVCAR-4 ovarian; 91.6% in the test with IGROV1 ovarian; 61% in the test on OVCAR-3 ovarian. Further, the growth in the test on HS 578T breast was 107%; with NCI/ADR-RES ovarian it was 101%; with T-47D breast it was 70.3%; in the test with BT-549 breast it was 97.2%; with MDA-MB-435 melanoma, 92.9%; in the test with SW-620 colon, 39.6%. Moreover, the growth in the test with MCF7 breast is 84.4%; with HCT-116 colon it was 62.5%; in the test with KM12 colon it was 105%.

On to `COc1cc(C(=O)OCCCCCCCCCCC[P+](c2ccccc2)(c2ccccc2)c2ccccc2)ccc1O`, for which the growth with SR leukemia is -58.7% (active); with OVCAR-8 ovarian it was -62% (active); with OVCAR-5 ovarian, 22.6%; in the test on OVCAR-4 ovarian, -11.2% (active); in the test with SK-OV-3 ovarian it was -1.8% (active); in the test with IGROV1 ovarian, 11.6%. Further, the growth was -13.3% (active) with HS 578T breast; 50.6% with NCI/ADR-RES ovarian; -43.1% (active) with T-47D breast; -60.8% (active) in the test with BT-549 breast; -46.7% (active) in the test on MDA-MB-435 melanoma; -0.568% (active) in the test with SW-620 colon. For the same compound, the growth is -40.8% (active) in the test with MCF7 breast, -33.6% (active) in the test on HCT-116 colon, 19.3% in the test with HCC-2998 colon and -80.6% (active) in the test with KM12 colon.
